# Out of some 100,000 compounds screened, about 770 (0.77%) were called active. Cut-off read from the data, not from the text of the source: active = inhibition above about 50%; inactive = the rest. The list comes from a sample in which actives are over-represented; it also holds similar structures and randomly drawn compounds.
# Target: Gag-Pol polyprotein (Human immunodeficiency virus type 1 group M subtype B (isolate HXB2)) (UniProt P04585)
# Assay: RNase H inhibition, HIV 1 Gag Pol polyprotein, FRET biochemical assay, screening (AID 372)
# Conditions: HIV-1 RT RNase H, FRET RNA/DNA substrate fluorescence; at 10 µM; stronger effect = higher value
row,SMILES,inhibition
1,COc1ccc(C(=O)Nc2ccc(/C=C/C(=O)c3ccccc3)cc2)cc1,8% (inactive)
2,CN1C[N+]([O-])=C(c2ccccc2)C1(C)C,3% (inactive)
3,COc1ccc(C=Nc2ccc(Cl)c(Cl)c2)c2ccccc12,32% (inactive)
4,O=C1NC(=Nc2cccc(Cl)c2Cl)S/C1=C\c1ccc(O)c(O)c1,89% (active)
5,C=CCc1cccc2cc(C(=O)Nc3ccc(Cl)c(Cl)c3)c(=O)oc12,62% (active)
6,CN(C)c1nc(-c2ccccc2)c2cc(Cl)ccc2n1,13% (inactive)
7,Cc1ccc(C)n1-c1ccc(C(=O)O)cc1O,8% (inactive)
8,Cc1ccc(O)c(/C=N/n2c(-c3ccccc3)n[nH]c2=S)c1,13% (inactive)
9,CC(NC(=O)CSCc1ccccc1Cl)c1ccccc1 (stereo unspecified),54% (active)
10,Cc1cc(C)cc(OCCOc2ccc([N+](=O)[O-])cc2/C=C2\SC(=S)NC2=O)c1,38% (inactive)
11,COc1cc(OC)cc(C(=O)Nc2ccc3oc(-c4ccc(Cl)c(Cl)c4)nc3c2)c1,56% (active)
12,O=C(Nc1ccc(OCc2ccccc2)cc1)c1cccc2ccccc12,15% (inactive)
13,COc1ccc2c(c1)N(C(=O)c1ccc(C(C)(C)C)cc1)C(C)(C)c1ssc(=S)c1-2,15% (inactive)
14,O=C1NC(=S)S/C1=C\c1ccc(O)c(O)c1,78% (active)
15,COc1ccc(NC(=NCCc2ccccc2)SC2CC(=O)N(c3ccc(F)cc3)C2=O)cc1 (stereo unspecified),9% (inactive)
16,CCOC(=O)c1cc(Br)c(Cl)cc1[N+](=O)[O-],10% (inactive)
17,COc1cc([N+](=O)[O-])ccc1-c1ccc(C(=O)Nc2ccc(I)cc2Cl)o1,51% (active)
18,COc1ccc(I)cc1S(=O)(=O)N1CCN(c2ccc(F)cc2)CC1,16% (inactive)
19,O=C1OC(c2ccccc2)=C/C1=C/c1ccc([N+](=O)[O-])cc1,2% (inactive)
20,N#C/C(=C/Nc1cc(Cl)cc(Cl)c1)c1nc(-c2ccc3c(c2)OCO3)cs1,39% (inactive)
21,N#Cc1cc2c(N)c(C(=O)c3ccccc3)sc2nc1N,8% (inactive)
22,COC(=O)c1sccc1NS(=O)(=O)c1cc(Cl)ccc1Cl,35% (inactive)
23,CC(=O)CSc1nc(-c2ccccc2)c(-c2ccccc2)o1,50% (active)
24,COc1cc(OC)cc(C(=O)Nc2ccc3oc(-c4ccc(I)cc4)nc3c2)c1,16% (inactive)

row,SMILES,inhibition
1,Cc1ccc(NC(=O)c2c(NC(=O)C(F)(F)F)sc3c2CCCCC3)c(C)c1,23% (inactive)
2,CCOC(=O)C1=C(C)NC2=C(C(=O)CC(C)(C)C2)C1c1cccc(O)c1 (stereo unspecified),0% (inactive)
3,COc1ccccc1NC(=O)Nc1nnc(-c2ccccc2SCc2ccc(F)cc2)s1,10% (inactive)
4,O=C(CSc1nc2ccccc2s1)NNC(=S)NC1CCCCC1,56% (active)
5,Cc1ccccc1C(=O)NC(=S)Nc1ccc2c3c(cccc13)CC2,21% (inactive)
6,Cc1cc([N+](=O)[O-])ccc1-c1ccc(/C=C2\C(=O)NC(=O)N(Cc3ccccc3)C2=O)o1,60% (active)
7,Oc1ccc(-c2nc(-c3ccccc3)c(-c3cccs3)[nH]2)cc1O,63% (active)
8,CC1(C)C(c2ccccc2)=[N+]([O-])C2(CCCCC/C2=N\NC(N)=O)N1O (stereo unspecified),0% (inactive)
9,O=C(CN(c1cccc(Cl)c1)S(=O)(=O)c1ccccc1)N1CCN(Cc2ccccc2)CC1,14% (inactive)
10,O=C(CNC(=O)c1ccccc1)OCC(=O)c1ccc(Cl)cc1,3% (inactive)
11,O=C(Nc1ccc(-c2nc3ccccc3[nH]2)cc1)c1ccc(Cl)c(Cl)c1,59% (active)
12,O=C(Nc1ccc2oc(-c3cccc(Br)c3)nc2c1)c1ccc(Cl)c([N+](=O)[O-])c1,13% (inactive)
13,O=C1/C(=C\c2ccc(O)cc2)SC(=S)N1Cc1ccccc1,46% (inactive)
14,Nc1cccc(-c2nnc(-c3ccccc3)o2)c1,3% (inactive)
15,COc1ccc(C=NN2CCN(Cc3ccccc3Cl)CC2)c(OC)c1,6% (inactive)
16,O=C1S/C(=C/c2ccc(F)cc2)C(=O)N1CNc1ccc(I)cc1,4% (inactive)
17,CC1=NN(c2ccc(S(N)(=O)=O)cc2)C(=O)/C1=C\c1ccc(-c2ccc(C(=O)OC(C)C)cc2)o1,25% (inactive)
18,O=C(Cn1cc(/C=C2/C(=O)NC(=O)N(c3cccc(Cl)c3)C2=O)c2ccccc21)Nc1ccccc1,32% (inactive)
19,CCc1ccccc1NC(=O)c1ccc(CN2CCc3ccccc3C2)cc1,7% (inactive)
20,COc1ccccc1/C=C1\SC(NC(C)=O)=NC1=O,17% (inactive)
21,Cc1cc(C)cc(OCC(=O)Nc2cc(-c3nc4cc(C)cc(C)c4o3)ccc2C)c1,14% (inactive)
22,O=C(Nc1ccc(F)cc1F)c1cnn2c1NC(c1cccs1)CC2C(F)(F)F (stereo unspecified),5% (inactive)
23,O=C(CN1C(=O)/C(=C/c2ccccc2Cl)SC1=S)Nc1nccs1,14% (inactive)
24,O=C(COC(=O)c1ccccc1Cl)c1ccc(Cl)cc1Cl,43% (inactive)

row,SMILES,inhibition
1,Cc1ccc(S(=O)(=O)N(c2ccc(Br)cc2F)S(=O)(=O)c2ccc(C)cc2)cc1,16% (inactive)
2,Cc1ccc(-c2nc3cc(Cl)cc(Cl)c3o2)cc1NC(=O)c1ccc2c(c1)OCCO2,24% (inactive)
3,COc1ccc(C)cc1NC(=O)COc1cccc2ccccc12,21% (inactive)
4,COc1ccc(CC(=O)Nc2ccc(Br)cc2C)cc1OC,50% (active)
5,O=C(N/N=C/c1c[nH]c2ccccc12)c1cc(O)cc(O)c1,8% (inactive)
6,CC(=O)Nc1ccc(N2C(=O)c3cccc4c(C(=O)c5ccccc5)ccc(c34)C2=O)cc1,20% (inactive)
7,O=C1NC(=O)/C(=C\c2ccc(-c3ccc(C(=O)O)cc3)o2)S1,6% (inactive)
8,CCCCOc1ccc(C(=O)NC(=S)Nc2cccc(Cl)c2Cl)cc1,15% (inactive)
9,COc1ccc(NC(=O)c2ccc(-c3ccccc3)cc2)cc1,8% (inactive)
10,CCOc1ccc2ccc(OCC)c(/C=C3/C(=O)NC(=O)N(Cc4ccco4)C3=O)c2c1,26% (inactive)
11,Cc1cc([N+](=O)[O-])ccc1NC(=O)c1c(C)c(C)c(C)c(C)c1C,10% (inactive)
12,O=C1N=c2ccccc2=C1c1sc(=S)[nH]c1O,6% (inactive)
13,CCOC(=O)c1c(NC(C)=O)sc2c1CCN(C(=O)OCC)C2,9% (inactive)
14,O=C(N/N=C\c1cc(Br)ccc1O)c1cnccn1,7% (inactive)
15,Cc1ccc(/C=C2\C(=O)NC(=S)N(c3ccc(Br)cc3)C2=O)o1,32% (inactive)
16,O=C1C=CC(=O)C(c2cccc(C(F)(F)F)c2)=C1,71% (active)
17,CCc1ccc(-c2nc3cc(NC(=O)COc4ccc([N+](=O)[O-])cc4)ccc3o2)cc1,43% (inactive)
18,Oc1c(Br)cc(/C=N/Nc2nc(N3CCCCC3)nc(N3CCCCC3)n2)c(O)c1Br,29% (inactive)
19,CC(C)(C)N(Cc1ccccc1)C(=O)CCN1C(=O)/C(=C\c2cccs2)SC1=S,12% (inactive)
20,COc1cccc(OCCn2cc(C=C3C(=O)NC(=O)NC3=O)c3ccccc32)c1,12% (inactive)
21,COc1ccc(C(=O)NC(=S)Nc2ccc(-c3nc4cc(C)ccc4o3)c(O)c2)cc1,17% (inactive)
22,C=CCN1C(=O)C(Cc2ccc(F)cc2)S/C1=N\N=C\c1ccco1 (stereo unspecified),3% (inactive)
23,COc1cccc(OC)c1C(=O)Nc1cc(C)ccn1,0% (inactive)
24,CCOC(=O)c1c(NC(=O)c2cc(-c3ccc(C(C)C)cc3)nc3ccccc23)sc(C(N)=O)c1C,55% (active)

row,SMILES,inhibition
1,COc1ccc(C(=O)Nc2ccc3oc(-c4ccccc4)nc3c2)cc1Cl,4% (inactive)
2,COc1ccccc1NC(=O)Cc1ccc(F)cc1F,0% (inactive)
3,NC1=NC(=O)/C(=C/c2cccc(OS(=O)(=O)c3cccc([N+](=O)[O-])c3)c2)S1,3% (inactive)
4,CC1CCN(C2(O)C(=O)Nc3ccc(Br)cc32)CC1 (stereo unspecified),14% (inactive)
5,O=C(NC(=S)Nc1ccc(-c2nc3ncccc3o2)cc1)c1cccc(Cl)c1,59% (active)
6,Cc1ccc(C(=O)Nc2ccc(Cc3ccncc3)cc2)cc1[N+](=O)[O-],5% (inactive)
7,CCOc1c(Br)cc(/C=C2N=C(/C=C/c3ccccc3)OC/2=O)cc1OC,9% (inactive)
8,COc1cc(C=C2C(=O)N(c3ccc(C)cc3)C(=S)N(c3ccc(C)cc3)C2=O)ccc1O,0% (inactive)
9,COC(=O)c1c(NC(=O)c2ccco2)sc(C)c1C,15% (inactive)
10,Cc1ccc(-n2nc3cc(C)c(NC(=O)c4ccccc4[N+](=O)[O-])cc3n2)cc1,15% (inactive)
11,O=C(Nc1ccc2oc(-c3cccc(F)c3)nc2c1)c1cccc(F)c1,14% (inactive)
12,COc1cc(C=C2C(=O)NC(=O)NC2=O)ccc1OCc1c(C)ccc2ccccc12,31% (inactive)
13,Cc1ccc([N+](=O)[O-])cc1S(=O)(=O)n1cnc2ccccc21,22% (inactive)
14,O=C(COc1ccc(Br)cc1Cl)Nc1ccc2c(c1)OCO2,18% (inactive)
15,COc1cccc(N2C(=O)/C(=C/c3cccc(O)c3)SC2=S)c1,29% (inactive)
16,Cc1csc(N/N=C/c2c(F)cccc2Cl)n1,18% (inactive)
17,CCOC(=O)c1ccc(N2C(=O)C3C(C2=O)C2(c4ccccc4)C(=O)C3(c3ccccc3)C(c3ccc(OC)cc3)=C2c2ccc(OC)cc2)cc1 (stereo unspecified),44% (inactive)
18,CCC(Sc1nc2ccccc2s1)C(=O)Nc1ccc([N+](=O)[O-])cc1 (stereo unspecified),10% (inactive)
19,O=C(Cc1ccc(Cl)cc1)Nc1ccc2nn(-c3ccc(F)cc3)nc2c1,41% (inactive)
20,CC(C)COc1ccc(C(=O)Nc2ccc(-c3nc4ncccc4o3)cc2)cc1,8% (inactive)
21,COc1ccc(/C=C2\SC(=S)NC2=O)cc1C,65% (active)
22,O=C(Nc1ccc2oc(-c3ccccc3)nc2c1)c1ccc(-c2ccc([N+](=O)[O-])cc2)o1,54% (active)
23,NC(=O)c1c(/N=C/c2cc(Cl)cc(Cl)c2O)sc2c1CCCC2,11% (inactive)
24,CC(=O)c1cccc(NC(=S)NC(=O)c2ccc(C)cc2)c1,17% (inactive)
